# From PubChem BioAssay (Tox21)
# A number with no mark means an inactive call. Active and inactive are the calls of the source. Calls follow the shape of the dose curve; as a rule, active = well fitted curve in the direction sought with a large enough effect in the repeat runs; inconclusive = weak or mixed curves; inactive = flat fitted curve, though single readings scatter.
# Assay: qHTS assay to test for compound auto fluorescence at 590 nm (red) in HepG2 cells (AID 720674)
# Settings: HepG2 autofluorescence, red 540/590 nm, 1 h; series mostly up to 91.3 µM; fluorescence, relative to Rose Bengal: at the top concentration
# Source text: U.S. Tox21 Program National Center for Advancing Translational Sciences [NCATS] NIH Chemical Genomics Center [NCGC] U.S. Environmental Protection Agency [EPA] National Institutes of Environmental Health Sciences [NIEHS] National Toxicology Program [NTP] U.S. Food and Drug Administration [FDA] Tox21 Assay Overview: Compound auto fluorescence often interferes with screening of the compound library against various biological targets and signaling pathways. Some of these compounds may have fluorophoric properties. Such properties may interfere with the assay outputs resulting in false positives and/or negatives. To decrease such complications and ensure the compound activities are relevant in terms of biological response, the Tox21 10K compound library was screened for auto fluorescence. From the fluorophores used as reporter signals in our screening assays, the auto fluorescence equivalencies of compounds against three fluorophores have been evaluated: Triamterene, Fluorescein and Rose Bengal sodium for blue, green and red fluorescence, respectively. The fluorescence intensities were measured using Excitation/Emission wavelengths at 405/460nm, 485/535nm and 540/590nm for blue, green and red labels, respectively. This assay includes the red fluorescence data.
# Tox21 Assay Protocol Summary: 2,000 HepG2 cells in 5 uL of culture medium (MEM containing 10% FBS) per well were dispensed into black wall/clear bottom 1536-well plates using a Multidrop Combi Dispenser (ThermoFisher Scientific, Waltham, MA). The assay plates were incubated overnight at 37 C to allow cell attachment to the well bottom, followed by the transfer of 23 nL compound or DMSO vehicle by a pintool work station (Kalypsys , San Diego, CA). After the assay plates were incubated for 1 hr at 37 C and 5% CO2, fluorescence intensities in the assay plates were measured by an Envision (PerkinElmer, Shelton, CT) plate reader using three labels for measuring blue, green and red fluorescence at […] 460, 535 and 590 nm respectively.
# % is scaled to controls: 0 for no effect and ±100 for the full control effect; potency is read from the fitted curve at half-maximal effect.
Compound,"fluorescence, relative to Rose Bengal",Potency
CCCCCCCCn1sc(Cl)c(Cl)c1=O,-0.0436%,
CC(C)(C)c1ccc(C(=O)CCCN2CCC(OC(c3ccccc3)c3ccccc3)CC2)cc1,-0.0905% [at 46 µM],
CCC1OCC(COc2ccc(Oc3ccccc3)cc2)O1 (stereo not given),0.0127%,
C[C@@H](NCCCc1cccc(C(F)(F)F)c1)c1cccc2ccccc12,-0.0375% [at 46 µM],
O=C(N/N=C/c1ccccc1O)c1ccncc1,-0.787% [at 46 µM],
C=C(C)C(=O)OCC[N+](C)(C)C,0.439%,
O=C1Cc2cc(CCN3CCN(c4nsc5ccccc45)CC3)c(Cl)cc2N1,,inactive
CC[C@H](c1ccc(O)cc1)[C@@H](CC)c1ccc(O)cc1,,inactive
Cc1onc(-c2ccccc2Cl)c1C(=O)N[C@@H]1C(=O)N2[C@@H]1SC(C)(C)[C@@H]2C(=O)O,-0.424% [at 18.6 µM],
CCCC1O[C@@H]2C[C@H]3[C@@H]4CCC5=CC(=O)C=C[C@]5(C)[C@H]4[C@@H](O)C[C@]3(C)[C@]2(C(=O)CO)O1 (stereo not given in full),,inactive
CCCCN(CCCC)C(=O)N(CCCC)CCCC,-0.45%,
CCC(C)(C)C1CCCCC1OC(C)=O (stereo not given),-0.117%,
COc1cccc(N)c1,-0.215%,
CCCCCCCCNC(C)C(O)c1ccc(SC(C)C)cc1 (stereo not given),0.365% [at 46 µM],
CCCCCCCC[N+](CCCCCCCC)(CCCCCCCC)CCCCCCCC,0.113%,
CCCCCCCCCCCC(=O)NCCCN(C)C,-0.0245%,
O=Cc1cc(O)ccc1Br,0.0182% [at 95.7 µM],
C[n+]1cc2c3c(ccc2c2ccc4cc5c(cc4c21)OCO5)OCO3,0.331% [at 46 µM],
Nc1c(Cl)cc(Cl)cc1Cl,-0.187%,
CCCCCCCCCCCCc1ccc(O)cc1,0.135%,

Compound,"fluorescence, relative to Rose Bengal",Potency
CCc1oc2ccccc2c1C(=O)c1cc(Br)c(O)c(Br)c1,0.192% [at 46 µM],
CCOC(=O)c1nc(C(Cl)(Cl)Cl)n(-c2ccc(Cl)cc2Cl)n1,0.208%,
CC(C)(C)NC(=O)[C@@H]1C[C@@H]2CCCC[C@@H]2CN1C[C@@H](O)[C@H](Cc1ccccc1)NC(=O)[C@H](CC(N)=O)NC(=O)c1ccc2ccccc2n1,,inactive
O=C(Oc1cccc2cccnc12)c1ccccc1,-0.0087% [at 46 µM],
c1cc(C(c2ccc(OCC3CO3)cc2)c2ccc(OCC3CO3)cc2)ccc1OCC1CO1 (stereo not given),0.12%,
CCCCCOC(=O)CCCC,-0.205%,
NC(=O)NS(=O)(=O)c1ccc(N)cc1,0.173% [at 46 µM],
CCN(C(=O)c1cc(C)cc(OC[C@H](C)Nc2ccncc2)c1)C(C)C,0.2%,
CCCCCCCCCCCCCC[P+](CCCC)(CCCC)CCCC (tested in a mixture with another compound),-0.0636%,
NNC(=O)c1cccc(C(=O)NN)c1,0.0003%,
O=C(OCC1CO1)C1CCCCC1C(=O)OCC1CO1 (stereo not given),0.101%,
Oc1cc2ccccc2c2ccccc12,0.324%,
Cc1cccc(CN2CCN(C(c3ccccc3)c3ccc(Cl)cc3)CC2)c1 (stereo not given),-0.676% [at 18.6 µM],
Cc1cc(O)c2ccccc2c1O,-0.0997% [at 46 µM],
CCN1/C(=C/C=C/c2sc3ccccc3[n+]2CC)Sc2ccccc21,,12.6 µM (active)
CCc1cc(SCc2sc(-c3ccc(C(F)(F)F)cc3)nc2CN2CCN(c3ccc(OC)cc3)CC2)ccc1OCC(=O)O,-0.193%,
Cc1cccc2c1cc1ccc3cccc4ccc2c1c34,-0.07% [at 95.7 µM],
O=C(NOCC1CC1)c1ccc(F)c(F)c1Nc1ccc(I)cc1Cl,-0.0098% [at 46 µM],
Cc1[nH]cnc1C[C@H]1CCc2c(C)c3ccccc3n2C1=O,,inactive
O=c1c(-c2ccccc2)c1-c1ccccc1,-0.237% [at 46 µM],
